The assay concerns the target alpha-synuclein (aSyn) WT (human, UniProt P37840 1-140). Briefly: RNA Bind-n-Seq. The conditions noted are these: ssRNA.
Turning to GGUGUGGGUGUG, the binding signal came out at 51.8 enrichment score.

As for GGGGGAUGUGGU, the binding signal worked out at 46.4 enrichment score.

GAGGUGGAGGGU registered a binding signal of 57.4 enrichment score.

For the sequence AGUUGGUGGUGG, the binding signal was 46.4 enrichment score.

As to UGGGUGGGAAGG, the binding signal was found to be 43.8 enrichment score.

GUGUAGGUGGGG showed a binding signal of 43.8 enrichment score.

The sequence AGGGGGGAGCAG displayed a binding signal of 49.1 enrichment score.

In the case of UUGGGCGGGUAG, the binding signal came out at 49.1 enrichment score.

Consider UGAUGGGGGUGG, for which the binding signal is 43.8 enrichment score.

In turn, GCGGGGUUAGGG returned a binding signal of 49.1 enrichment score.

For the sequence GAGGGGCUGGCG, the binding signal came to 41.1 enrichment score.

For CGGGUGGGAUGG, the binding signal was 43.8 enrichment score.

Regarding GGGAAGGUUGUG, the binding signal amounted to 43.8 enrichment score.

GGCGAAGGGAGG: the binding signal was found to be 49.1 enrichment score.

GGCGGGGGGUGA had a binding signal of 43.8 enrichment score.

For the sequence CGUGGGGAGUGG, the binding signal was 41.1 enrichment score.

UGGGGGAUGAGG returned a binding signal of 46.4 enrichment score.

Regarding UGUGGGCGGGAG, the binding signal turned out to be 54.6 enrichment score.

UGGAUGGCGGGG had a binding signal of 43.8 enrichment score.

As for GGGGUGAGGUGU, the binding signal was found to be 41.1 enrichment score.

Regarding GGCAGGCUGUGG, the binding signal stood at 41.1 enrichment score.

In turn, UGGGUUUGGGGG registered a binding signal of 46.4 enrichment score.

The sequence GGGGGGCUGAGG registered a binding signal of 43.8 enrichment score.

On to GGAAUGGGGUGG, for which the binding signal stood at 43.8 enrichment score.

UGGGGGUGGAUG had a binding signal of 43.8 enrichment score.

On to UGGCGGGGUGGA, for which the binding signal came to 46.4 enrichment score.

GUGGGGGUGGAU returned a binding signal of 60.2 enrichment score.

UAGGGGUUGUGG gave a binding signal of 43.8 enrichment score.

GGAUGGUUGGUG returned a binding signal of 54.6 enrichment score.

Regarding UGGGAGGGGAGU, the binding signal is 43.8 enrichment score.

GAGUGGGUGGGA came in with a binding signal of 43.8 enrichment score.

GGAGGCAGUGGG had a binding signal of 41.1 enrichment score.

GGUGGGUUUGGG showed a binding signal of 65.9 enrichment score.

For GGGUGGGCGGGG, the binding signal is 96 enrichment score.
